Source: the supplement of paper PMC9446081
± gives the standard deviation of the averaged measurements.

Experiments:
Assay in all cases: relative enzymatic activity vs untreated control (fraction); higher = less inhibition
Conditions in all cases: 100 µM; incubation time: 2 h at 37 C
DNA gyrase = test system: DNA gyrase
Experimental: (§1)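 In vitro enzymatic inhibition assays (ProFoldin kits) for 12 purified essential E. coli enzymes or complexes, each treated with 218 active antibacterial compounds at 100 µM for 2 h at 37°C. Read-outs were fluorescence or absorbance (phosphate detection, dye binding), converted to activity via standard curves and expressed relative to untreated DMSO controls.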

DNA helicase = DNA helicase (UniProt P0ACB1)
Experimental: as §1

DNA ligase = DNA ligase (UniProt B1XA82)
Experimental: as §1

DNA polymerase = DNA polymerase (UniProt P10443)
Experimental: as §1

DNA primase = DNA primase (UniProt P0ABS7)
Experimental: as §1

GlmU = GlmU (UniProt A7ZTU1)
Experimental: as §1

Guanlyate kinase = Guanlyate kinase (UniProt Q0TBG1)
Experimental: as §1

MurA = MurA (UniProt Q3YX52)
Experimental: as §1

MurD = target: T1, MurD (UniProt P14900)
T1 sequence (whole entry): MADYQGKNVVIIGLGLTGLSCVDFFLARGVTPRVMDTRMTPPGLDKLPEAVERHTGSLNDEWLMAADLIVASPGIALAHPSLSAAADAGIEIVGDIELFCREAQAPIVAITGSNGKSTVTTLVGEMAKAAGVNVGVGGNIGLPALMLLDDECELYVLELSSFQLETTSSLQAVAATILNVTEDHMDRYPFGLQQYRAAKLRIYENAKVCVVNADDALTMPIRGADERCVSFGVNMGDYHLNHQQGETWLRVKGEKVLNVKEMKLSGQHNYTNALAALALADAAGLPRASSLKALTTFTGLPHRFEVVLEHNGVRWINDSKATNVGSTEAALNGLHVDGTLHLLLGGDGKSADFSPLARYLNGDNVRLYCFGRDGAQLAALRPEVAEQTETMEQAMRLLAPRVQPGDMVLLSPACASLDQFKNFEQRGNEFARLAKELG
Experimental: as §1

MurF = target: T2, MurF (UniProt P11880)
T2 sequence (whole entry): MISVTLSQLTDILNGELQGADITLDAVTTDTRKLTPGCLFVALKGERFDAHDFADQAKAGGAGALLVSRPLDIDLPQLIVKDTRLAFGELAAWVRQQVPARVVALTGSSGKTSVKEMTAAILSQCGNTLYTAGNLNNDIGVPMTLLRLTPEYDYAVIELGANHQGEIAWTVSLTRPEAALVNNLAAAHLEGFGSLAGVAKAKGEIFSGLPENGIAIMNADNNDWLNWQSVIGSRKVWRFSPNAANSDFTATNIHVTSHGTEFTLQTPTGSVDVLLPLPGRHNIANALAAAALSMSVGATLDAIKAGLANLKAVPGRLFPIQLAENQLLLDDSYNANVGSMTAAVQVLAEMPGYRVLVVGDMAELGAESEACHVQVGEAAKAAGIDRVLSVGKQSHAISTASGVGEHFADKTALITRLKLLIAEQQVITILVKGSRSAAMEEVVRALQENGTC
Experimental: as §1

RNA polymerase = test system: RNA polymerase
Experimental: as §1

DNA helicase, sequence (P0ACB1 whole entry): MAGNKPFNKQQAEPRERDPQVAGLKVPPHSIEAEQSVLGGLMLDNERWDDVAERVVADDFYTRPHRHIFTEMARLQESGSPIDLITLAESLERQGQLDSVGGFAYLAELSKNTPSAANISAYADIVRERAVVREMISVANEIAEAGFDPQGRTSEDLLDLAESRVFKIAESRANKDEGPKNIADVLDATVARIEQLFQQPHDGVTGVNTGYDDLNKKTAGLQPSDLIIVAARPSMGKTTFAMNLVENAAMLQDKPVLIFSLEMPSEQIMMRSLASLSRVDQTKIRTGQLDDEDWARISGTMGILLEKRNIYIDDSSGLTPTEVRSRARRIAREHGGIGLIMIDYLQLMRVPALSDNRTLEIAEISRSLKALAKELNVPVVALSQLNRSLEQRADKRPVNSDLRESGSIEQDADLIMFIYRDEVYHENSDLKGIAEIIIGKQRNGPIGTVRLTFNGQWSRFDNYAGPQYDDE
Guanlyate kinase, sequence (Q0TBG1 whole entry): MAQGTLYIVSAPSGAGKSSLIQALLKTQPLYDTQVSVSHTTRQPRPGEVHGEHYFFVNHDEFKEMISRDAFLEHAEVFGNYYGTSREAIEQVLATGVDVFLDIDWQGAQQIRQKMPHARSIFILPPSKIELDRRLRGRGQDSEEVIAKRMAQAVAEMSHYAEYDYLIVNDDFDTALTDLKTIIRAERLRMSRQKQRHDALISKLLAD
DNA primase, sequence (P0ABS7 whole entry): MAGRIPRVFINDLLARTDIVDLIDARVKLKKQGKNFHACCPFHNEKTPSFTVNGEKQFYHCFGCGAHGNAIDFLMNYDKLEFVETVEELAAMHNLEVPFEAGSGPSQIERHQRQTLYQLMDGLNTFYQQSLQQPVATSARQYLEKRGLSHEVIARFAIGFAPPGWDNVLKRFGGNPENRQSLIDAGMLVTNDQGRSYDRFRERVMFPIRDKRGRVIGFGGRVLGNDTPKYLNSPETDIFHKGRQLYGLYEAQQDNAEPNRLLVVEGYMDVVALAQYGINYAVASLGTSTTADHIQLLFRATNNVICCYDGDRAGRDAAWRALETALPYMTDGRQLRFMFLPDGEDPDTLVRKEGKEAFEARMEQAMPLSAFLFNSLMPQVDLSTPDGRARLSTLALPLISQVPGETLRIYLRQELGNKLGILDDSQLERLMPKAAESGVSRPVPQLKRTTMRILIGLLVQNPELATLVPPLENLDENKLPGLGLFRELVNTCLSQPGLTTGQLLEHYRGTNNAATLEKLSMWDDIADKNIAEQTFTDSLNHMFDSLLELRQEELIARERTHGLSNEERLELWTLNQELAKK
DNA ligase, sequence (B1XA82 whole entry): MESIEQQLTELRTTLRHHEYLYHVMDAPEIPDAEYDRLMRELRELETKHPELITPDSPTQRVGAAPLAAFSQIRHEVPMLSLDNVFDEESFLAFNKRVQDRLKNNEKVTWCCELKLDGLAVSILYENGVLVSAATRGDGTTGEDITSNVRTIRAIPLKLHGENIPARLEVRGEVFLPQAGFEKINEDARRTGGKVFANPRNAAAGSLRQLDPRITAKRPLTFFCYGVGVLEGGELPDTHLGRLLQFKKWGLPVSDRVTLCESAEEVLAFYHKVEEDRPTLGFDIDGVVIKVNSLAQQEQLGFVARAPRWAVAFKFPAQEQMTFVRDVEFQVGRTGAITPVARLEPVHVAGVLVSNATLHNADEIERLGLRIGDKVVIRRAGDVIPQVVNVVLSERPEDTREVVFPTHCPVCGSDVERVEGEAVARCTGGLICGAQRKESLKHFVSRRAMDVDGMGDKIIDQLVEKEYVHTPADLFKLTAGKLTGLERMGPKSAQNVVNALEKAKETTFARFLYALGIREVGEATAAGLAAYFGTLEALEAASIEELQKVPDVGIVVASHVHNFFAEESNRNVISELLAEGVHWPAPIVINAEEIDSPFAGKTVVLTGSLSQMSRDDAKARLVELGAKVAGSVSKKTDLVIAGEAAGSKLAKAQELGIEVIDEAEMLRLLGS
MurA, sequence (Q3YX52 whole entry): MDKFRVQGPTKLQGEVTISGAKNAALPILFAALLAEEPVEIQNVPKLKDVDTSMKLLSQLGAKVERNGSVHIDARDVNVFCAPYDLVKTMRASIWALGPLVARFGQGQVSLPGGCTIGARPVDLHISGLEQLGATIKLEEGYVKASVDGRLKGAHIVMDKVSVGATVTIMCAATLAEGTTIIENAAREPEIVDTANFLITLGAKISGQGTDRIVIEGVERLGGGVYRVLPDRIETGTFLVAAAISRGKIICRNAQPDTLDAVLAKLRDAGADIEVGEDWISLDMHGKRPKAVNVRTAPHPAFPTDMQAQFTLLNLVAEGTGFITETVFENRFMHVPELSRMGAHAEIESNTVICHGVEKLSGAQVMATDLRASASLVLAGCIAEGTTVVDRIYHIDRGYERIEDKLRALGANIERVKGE
DNA polymerase, sequence (P10443 whole entry): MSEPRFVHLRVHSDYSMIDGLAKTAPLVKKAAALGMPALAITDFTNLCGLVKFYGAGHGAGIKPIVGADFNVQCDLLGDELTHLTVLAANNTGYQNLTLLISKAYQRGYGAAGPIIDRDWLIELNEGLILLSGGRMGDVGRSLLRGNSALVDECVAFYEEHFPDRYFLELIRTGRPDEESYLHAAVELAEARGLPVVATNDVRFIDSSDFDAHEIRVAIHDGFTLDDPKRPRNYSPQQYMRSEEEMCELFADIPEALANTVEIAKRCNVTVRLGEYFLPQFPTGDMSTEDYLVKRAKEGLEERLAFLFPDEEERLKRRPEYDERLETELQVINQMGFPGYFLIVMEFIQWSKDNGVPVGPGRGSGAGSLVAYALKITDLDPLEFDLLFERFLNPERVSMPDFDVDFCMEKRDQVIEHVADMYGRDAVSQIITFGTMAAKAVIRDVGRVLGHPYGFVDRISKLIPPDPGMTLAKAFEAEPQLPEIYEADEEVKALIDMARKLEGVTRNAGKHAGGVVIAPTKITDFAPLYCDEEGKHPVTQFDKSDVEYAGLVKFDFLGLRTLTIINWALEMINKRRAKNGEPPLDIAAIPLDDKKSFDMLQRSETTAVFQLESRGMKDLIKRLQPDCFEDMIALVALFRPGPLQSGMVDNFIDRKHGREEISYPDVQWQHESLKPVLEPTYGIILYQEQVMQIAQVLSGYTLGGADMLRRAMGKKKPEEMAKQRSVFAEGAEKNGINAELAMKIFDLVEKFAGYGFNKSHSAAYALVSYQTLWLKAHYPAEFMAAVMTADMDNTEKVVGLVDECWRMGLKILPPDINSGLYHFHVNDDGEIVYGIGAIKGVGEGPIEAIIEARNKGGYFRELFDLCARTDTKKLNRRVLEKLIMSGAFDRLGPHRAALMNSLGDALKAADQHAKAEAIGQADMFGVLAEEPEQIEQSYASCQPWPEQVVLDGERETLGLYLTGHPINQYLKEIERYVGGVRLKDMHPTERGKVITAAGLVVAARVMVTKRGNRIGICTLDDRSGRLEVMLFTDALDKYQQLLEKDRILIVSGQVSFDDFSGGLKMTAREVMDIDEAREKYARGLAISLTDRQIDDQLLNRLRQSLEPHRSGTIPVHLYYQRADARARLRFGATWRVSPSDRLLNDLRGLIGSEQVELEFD
GlmU, sequence (A7ZTU1 whole entry, looked up): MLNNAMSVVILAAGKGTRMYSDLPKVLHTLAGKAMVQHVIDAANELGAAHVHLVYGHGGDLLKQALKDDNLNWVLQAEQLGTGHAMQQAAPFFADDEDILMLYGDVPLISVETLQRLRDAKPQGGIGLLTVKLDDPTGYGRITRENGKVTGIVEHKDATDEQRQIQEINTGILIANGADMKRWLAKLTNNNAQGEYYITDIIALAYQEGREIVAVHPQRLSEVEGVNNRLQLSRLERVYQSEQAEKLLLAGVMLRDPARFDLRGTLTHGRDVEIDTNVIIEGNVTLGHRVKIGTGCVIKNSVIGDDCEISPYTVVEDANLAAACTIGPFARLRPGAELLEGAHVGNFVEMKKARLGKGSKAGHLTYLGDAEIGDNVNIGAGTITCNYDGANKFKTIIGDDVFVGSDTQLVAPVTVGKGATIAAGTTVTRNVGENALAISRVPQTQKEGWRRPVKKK

Row | SMILES | relative enzymatic activity (DNA gyrase) | relative enzymatic activity (DNA helicase) | relative enzymatic activity (DNA ligase) | relative enzymatic activity (DNA polymerase) | relative enzymatic activity (DNA primase) | relative enzymatic activity (GlmU) | relative enzymatic activity (Guanlyate kinase) | relative enzymatic activity (MurA) | relative enzymatic activity (MurD) | relative enzymatic activity (MurF) | relative enzymatic activity (RNA polymerase)
1 | NC[C@H]1OB(O)c2c(OCCCO)cccc21 | 0.84 ± 0.32 | 0.308 ± 0.43 | 0.887 ± 0.13 | 1.08 ± 0.082 | 0.8235 ± 0.0023 | 0.922 ± 0.11 | 0.991 ± 0.1 | 0.709 ± 0.16 | 0.564 ± 0.35 | 1.17 ± 0.024 | 0.871 ± 0.073
2 | CC(O)C1C(=O)N2C(C(=O)O)=C(SC3CNC(C(=O)N(C)C)C3)C(C)C12 (configuration not stated) | 0.734 ± 0.42 | 0.994 ± 0.1 | 1.45 ± 0.021 | 1.26 ± 0.3 | 0.719 ± 0.22 | 1.04 ± 0.19 | 0.973 ± 0.11 | 0.501 ± 0.29 | 0.487 ± 0.33 | 0.584 ± 0.82 | 1.09 ± 0.28
3 | NCCONC(=O)[C@@H]1CC[C@@H]2CN1C(=O)N2OS(=O)(=O)O | 0.796 ± 0.34 | 0.527 ± 0.074 | 1.08 ± 0.078 | 1.13 ± 0.22 | 0.762 ± 0.033 | 1.02 ± 0.082 | 1.01 ± 0.12 | 0.709 ± 0.27 | 0.562 ± 0.36 | 0.971 ± 0.24 | 0.902 ± 0.075
4 | NC(=O)[C@@H]1C(=O)C[C@@H]2C[C@@H]3Cc4cccc(O)c4C(=O)[C@@H]3C(=O)[C@]2(O)C1=O | 1.02 ± 0.18 | 0.519 ± 0.062 | 0.963 ± 0.042 | 0.976 ± 0.11 | 0.822 ± 0.017 | 1.08 ± 0.021 | 0.796 ± 0.086 | 0.328 ± 0.11 | 0.62 ± 0.39 | 1.01 ± 0.2 | 0.715 ± 0.048
5 | NCC[C@H](O)C(=O)N[C@@H]1C[C@H](N)[C@@H](O[C@H]2O[C@H](CN)[C@@H](O)[C@H](O)[C@H]2O)[C@H](O)[C@H]1O[C@H]1O[C@H](CO)[C@@H](O)[C@H](N)[C@H]1O | 0.228 ± 0.0032 | 0.0994 ± 0.0019 | 0.871 ± 0.16 | 0.863 ± 0.26 | 0.508 ± 0.14 | 0.9473 ± 0.0079 | 0.438 ± 0.056 | 0.326 ± 0.1 | 0.608 ± 0.42 | 0.979 ± 0.24 | 0.699 ± 0.083
6 | N[C@@H](C(=O)N[C@@H]1C(=O)N2C(C(=O)O)=C(Cl)CS[C@H]12)c1ccccc1 | 0.759 ± 0.31 | 0.537 ± 0.076 | 1.02 ± 0.078 | 1.1 ± 0.25 | 0.801 ± 0.021 | 0.911 ± 0.035 | 0.87 ± 0.074 | 0.168 ± 0.067 | 0.579 ± 0.39 | 0.954 ± 0.21 | 0.766 ± 0.036
7 | CC1(C)S[C@@H]2[C@H](NC(=O)[C@H](N)c3ccccc3)C(=O)N2[C@H]1C(=O)OCOC(=O)[C@@H]1N2C(=O)C[C@H]2S(=O)(=O)C1(C)C | 0.828 ± 0.25 | 0.472 ± 0.23 | 0.742 ± 0.024 | 0.512 ± 0.72 | 0.809 ± 0.025 | 0.994 ± 0.012 | 0.946 ± 0.046 | 0.6 ± 0.24 | 0.58 ± 0.38 | 1.11 ± 0.15 | 0.868 ± 0.042
8 | CCN1CCN(c2cc3c(cc2F)c(=O)c(C(=O)O)cn3C2CC2)CC1 | 0.0177 ± 0.025 | 0.462 ± 0.018 | 1.05 ± 0.34 | 1.15 ± 0.22 | 0.617 ± 0.12 | 1 ± 0.11 | 0.894 ± 0.05 | 0.659 ± 0.029 | 0.59 ± 0.4 | 0.88 ± 0.13 | 0.808 ± 0.02
9 | CCCCCCCCCCCCCCCC[N+](C)(C)Cc1ccccc1.[Cl-] | 0.3954 ± 0.003 | 0.0157 ± 0.00047 | 0.183 ± 0.12 | 0.0334 ± 0.0085 | 0.27 ± 0.0085 | 0.115 ± 0.0013 | 0.0243 ± 0.0088 | 0.032 ± 0.0013 | 0.0872 ± 0.0094 | 0.156 ± 0.061 | 0.133 ± 0.018
10 | CO/N=C(\C(=O)N[C@@H]1C(=O)N2C(C(=O)O)=C(C[n+]3ccn4ncccc43)CS[C@H]12)c1nsc(N)n1 | 0.675 ± 0.49 | 0.625 ± 0.3 | 0.891 ± 0.17 | 1.14 ± 0.26 | 0.77 ± 0.018 | 0.999 ± 0.0029 | 0.949 ± 0.069 | 0.305 ± 0.13 | 0.591 ± 0.38 | 0.909 ± 0.24 | 0.8278 ± 0.0046
11 | NC[C@H]1O[C@H](O[C@H]2[C@H](O)[C@@H](O[C@H]3O[C@H](CO)[C@@H](O)[C@H](N)[C@H]3O)[C@H](N)C[C@@H]2N)[C@H](N)C[C@@H]1O | 0.902 ± 0.18 | 0.378 ± 0.22 | 0.91 ± 0.034 | 1.19 ± 0.21 | 0.572 ± 0.14 | 1.02 ± 0.033 | 0.443 ± 0.1 | 0.747 ± 0.093 | 0.609 ± 0.42 | 0.956 ± 0.23 | 0.906 ± 0.048
12 | Cc1cn(C2CC(N=[N+]=[N-])C(CO)O2)c(=O)[nH]c1=O (configuration not stated) | 0.801 ± 0.34 | 0.472 ± 0.1 | 1.38 ± 0.076 | 1.3 ± 0.36 | 0.692 ± 0.18 | 1.002 ± 0.0012 | 0.865 ± 0.097 | 0.77 ± 0.043 | 0.573 ± 0.35 | 0.97 ± 0.2 | 0.887 ± 0.0091
13 | CCC=C(C(=O)NC1C(=O)N2C(C(=O)OCOC(=O)C(C)(C)C)=C(COC(N)=O)CSC12)c1csc(N)n1.Cl (configuration not stated) | 0.924 ± 0.071 | 0.354 ± 0.016 | 0.883 ± 0.11 | 1.17 ± 0.27 | 0.907 ± 0.088 | 0.939 ± 0.024 | 1.02 ± 0.098 | 0.293 ± 0.18 | 0.576 ± 0.37 | 0.941 ± 0.21 | 0.977 ± 0.094
14 | CN1CCN(c2c(F)cc3c(=O)c(C(=O)O)cn(CCF)c3c2F)CC1 | 0.024 ± 0.034 | 0.746 ± 0.23 | 1.37 ± 0.041 | 1.28 ± 0.3 | 0.722 ± 0.21 | 1.16 ± 0.2 | 0.94 ± 0.085 | 0.748 ± 0.029 | 0.591 ± 0.39 | 0.984 ± 0.22 | 1.05 ± 0.31
15 | NCCC(O)C(=O)NC1CC(N)C(OC2OC(CN)C(O)C(O)C2O)C(O)C1OC1OC(CO)C(O)C(N)C1O.O (configuration not stated) | 0.693 ± 0.16 | 0.562 ± 0.14 | 0.998 ± 0.06 | 0.875 ± 0.12 | 0.824 ± 0.023 | 0.994 ± 0.011 | 0.647 ± 0.01 | 0.963 ± 0.055 | 0.564 ± 0.37 | 0.962 ± 0.21 | 0.434 ± 0.49
16 | CN1CCN(c2cc3c(cc2F)c(=O)c(C(=O)O)cn3-c2ccc(F)cc2)CC1.Cl | 0.0325 ± 0.046 | 0.445 ± 0.075 | 1.46 ± 0.11 | 1.3 ± 0.33 | 0.681 ± 0.17 | 0.957 ± 0.011 | 0.9286 ± 0.0092 | 0.593 ± 0.055 | 0.566 ± 0.37 | 0.959 ± 0.17 | 0.929 ± 0.056
17 | CN(C)c1ccc(O)c2c1C[C@H]1C[C@H]3[C@H](N(C)C)C(=O)C(C(N)=O)=C(O)[C@@]3(O)C(=O)[C@H]1C2=O | 0.655 ± 0.27 | 0.659 ± 0.38 | 0.8389 ± 0.0033 | 0.961 ± 0.2 | 0.669 ± 0.027 | 0.995 ± 0.035 | 0.701 ± 0.069 | 0.0752 ± 0.015 | 0.623 ± 0.42 | 0.96 ± 0.18 | 0.304 ± 0.052
